Screens (PubChem)
Hits are enriched below; roughly 3.1% of the tested compounds scored in any of these assays.
pS6 MEF inh = mTORC1 pathway inhibition measured by phospho-rpS6; Tsc2-/- p53-/- MEF, phospho-rpS6 immunofluorescence/PI, 24 h; Potency, µM (doses to about 38.3 µM), without a hit: top-dose activity change, negative = inhibition, actives largely listed as inhibitors; 0.78% of 44,000 active; AID 493208;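 also: potency is read from the fitted curve at half-maximal effect; plate controls were DMSO for no effect and rapamycin for full effect; nearly all actives have a fitted effect of over 50% in size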
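Immunofluorescence of rpS6 phosphorylation in Tsc2-/-, p53-/- MEFs after 24 h compound exposure, normalized to propidium iodide signal. Activity is expressed as % positive cells, thresholded with 7.5 nM rapamycin.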
S16 viability = toxic to S16 Pmp22-F2sN Schwann cells; S16 Pmp22-F2sN Schwann cells viability, CellTiter-Glo, 24 h; Potency, µM (highest dose often 57.5 µM), for inactives: at the highest dose activity change, negative = cytotoxicity, usual class: cytotoxic; 0.48% of 43,000 active; also: potency is read from the fitted curve at half-maximal effect; % is scaled to controls: 0 for no effect and ±100 for the full control effect; nearly all actives have a fitted effect of over 65% in size
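S16 Pmp22-F2sN Schwann cells (500-1,000/well) in phenol-red-free DMEM with 10% FBS received 23 nL compound by pin tool for 24 h at 37 °C. Viability was then read as CellTiter-Glo luminescence after 15 min at room temperature.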
OvCa metastasis = inhibitors of ovarian cancer cell adhesion and invasion in omental model | SKOV3ip1-GFP adhesion/invasion on 3D omental model, fluorescence | Potency, µM (series often up to 45.8 µM), without a hit: at the top dose activity change, negative = inhibition, actives largely listed as inhibitors | 0.1% of 46,000 active | AID 1963576;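 also: potency is read from the fitted curve at half-maximal effect; plate controls were DMSO wells for no effect and tomatine positive control wells for full effect; nearly all actives have a fitted effect of over 65% in size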
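qHTS, 4-pt dose (0.36-46 umol/L); SKOV3ip1-GFP, 1,200 cells/well, no FBS; primary omental fibroblast/mesothelial co-culture 48 h pre-grown; 2 h RT + 16 h 37 C; PBS wash, 4% PFA; GFP count 488/509 nm.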
PMP22 txn = PMP22 gene transcription modulation; AID 1508649; S16 Pmp22-F2sN Schwann cells (luciferase reporters placed in the Pmp22 gene), FLuc/NLuc coincidence luminescence, 24 h; 2% of 43,000 active; Potency, µM (doses to about 57.5 µM), inactives show top-dose activity change, negative = inhibition, actives largely listed as inhibitors; active = clear falling dose curves in both reporters; inconclusive = both reporters move, but less clearly or upward; inactive = either reporter flat; the % is the NLuc reporter signal; also: potency is read from the fitted curve at half-maximal effect; % is scaled to controls: 0 for no effect and ±100 for the full control effect
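Reporter cells (S16 Pmp22-F2sN, 500–1,000 per well) exposed to compounds for 24 h, 37C, 5% CO2; lysis with FLuc read after 10 min, then Stop&Glo and NLuc read after 10 min.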
p53null 32C tox = selectivity test: cytotoxicity in p53 null cells, permissive temperature. H1299-neo p53 null cells, ATP luminescence, 24 h, 32C. Potency, µM (titrated, usually from 46.1 µM), for inactives: top-dose activity change, negative = cytotoxicity, most hits filed as cytotoxic. 0.62% of 55,000 active;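 also: potency is read from the fitted curve at half-maximal effect; 0% = DMSO only and -100% = full killing by 100 µM tamoxifen; nearly all actives have a fitted effect of over 55% in size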
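H1299-neo, 600 cells/well; overnight 37C; cpd up to 46 uM, 24 h at 32C; ATPlite luminescence after 20 min RT; normalized to DMSO (0%) and tamoxifen 100 uM (100% kill); Hill-fit AC50.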
p53null 39C kill = p53 null cell cytotoxicity, nonpermissive temperature; H1299 p53-null (neo) cells, 39C, ATPlite viability, 24 h; Potency, µM (series often up to 46.1 µM), for inactives: at the top dose activity, negative = cell killing, usual class: cytotoxic; 0.97% of 55,000 active;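 also: potency is read from the fitted curve at half-maximal effect; 0% = DMSO only and -100% = full killing by 100 µM tamoxifen; nearly all actives have a fitted effect of over 50% in size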
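Luminescent ATP signal reported cell survival after H1299 lines (neo, p53 null; or p53 A138V) received up to 46 uM compound and 24 hr incubation at 39C.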
NLuc sat counter = inhibits NanoLuc at saturating substrate, PMP22 counter-screen; 4% of 690 active; Potency, µM (top dose mostly 57.5 µM), without a hit: top-dose activity change, negative = inhibition, actives largely listed as inhibitors; AID 1508638; Secreted NLuc enzyme (filtered S16 cell medium), Nano-Glo luminescence; shares compounds with PMP22 txn; also: potency is read from the fitted curve at half-maximal effect; % is scaled to controls: 0 for no effect and ±100 for the full control effect
NLuc Km ctr = counter-screen for PMP22 expression modulators: NanoLuc inhibition at Km; shares compounds with PMP22 txn; secreted NLuc enzyme, coelenterazine luminescence, Km conditions; Potency, µM (titrated, usually from 57.5 µM), inactives show at the highest dose activity change, negative = inhibition, most hits filed as inhibitors; 5% of 690 active; AID 1508639; also: potency is read from the fitted curve at half-maximal effect; % is scaled to controls: 0 for no effect and ±100 for the full control effect
FLuc counter = firefly luciferase enzyme inhibition artifact for PMP22 screen; shares compounds with PMP22 txn; purified P. pyralis FLuc, luminescence, 10 min; Potency, µM (highest dose often 57.5 µM), for the others: top-dose activity, negative = inhibition, actives largely listed as inhibitors; 690 tested, under 10 active; also: % of control where 0% means no effect
Target sequence (P08659 whole entry, looked up): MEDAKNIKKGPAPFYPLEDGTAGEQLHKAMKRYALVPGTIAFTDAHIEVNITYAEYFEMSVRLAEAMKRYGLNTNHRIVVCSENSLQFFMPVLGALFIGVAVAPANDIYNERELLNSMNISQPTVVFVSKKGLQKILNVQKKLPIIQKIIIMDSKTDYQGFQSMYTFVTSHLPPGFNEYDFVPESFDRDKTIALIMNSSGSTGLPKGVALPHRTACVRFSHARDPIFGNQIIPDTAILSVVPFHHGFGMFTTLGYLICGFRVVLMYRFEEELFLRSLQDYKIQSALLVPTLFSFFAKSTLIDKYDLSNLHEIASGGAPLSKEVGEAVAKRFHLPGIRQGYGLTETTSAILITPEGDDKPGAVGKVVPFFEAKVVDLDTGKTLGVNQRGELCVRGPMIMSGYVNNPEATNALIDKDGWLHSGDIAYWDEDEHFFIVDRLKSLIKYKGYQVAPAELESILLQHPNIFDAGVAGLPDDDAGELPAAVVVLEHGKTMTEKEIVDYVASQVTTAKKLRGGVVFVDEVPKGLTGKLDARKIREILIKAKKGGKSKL
S16 viab conf = S16 Schwann cell cytotoxicity, confirmatory; AID 1508641; Potency, µM (series often up to 57.5 µM), for inactives: at the highest dose activity change, negative = viability loss, usual class: cytotoxic; 7% of 690 active; S16 Schwann cells viability, CellTiter-Glo ATP luminescence, 24 h; shares compounds with PMP22 txn; also: potency is read from the fitted curve at half-maximal effect; % is scaled to controls: 0 for no effect and ±100 for the full control effect
PMP22 txn conf = PMP22 transcription modulation, confirmatory; shares compounds with PMP22 txn; S16 Schwann cells Pmp22-F2sN, dual luciferase, 24 h; Potency, µM (doses to about 57.5 µM), for inactives: top-dose activity change, negative = inhibition, actives largely listed as inhibitors; 22% of 690 active; AID 1508646; active = clear falling dose curves in both reporters; inconclusive = both reporters move, but less clearly or upward; inactive = either reporter flat; the % is the FLuc reporter signal; also: potency is read from the fitted curve at half-maximal effect
PMP22 HiBiT cnf = rat PMP22 protein level modulation, confirmatory. shares compounds with PMP22 txn. S16 Schwann cells Pmp22-HiBiT, luminescence, 48 h. Potency, µM (highest dose often 27.9 µM), without a hit: at the highest dose activity change, negative = inhibition, most hits filed as inhibitors. 95 tested, under 10 active
* = called active by the depositor; i = inactive; u = inconclusive; x = no result given. Unless noted, calls follow the shape of the dose curve; as a rule, active = well fitted curve in the direction sought with a large enough effect; inconclusive = small, poorly fitted or top-dose-only effect, or another doubt; inactive = no such curve, though single readings can be large; an effect the other way counts as inactive or inconclusive.

SMILES	pS6 MEF inh	S16 viability	OvCa metastasis	PMP22 txn	p53null 32C tox	p53null 39C kill	NLuc sat counter	NLuc Km ctr	FLuc counter	S16 viab conf	PMP22 txn conf	others
CC1=Nc2cc(C(=O)NCc3ccccc3Cl)ccc2Sc2c(C)ccc(C)c21	-17%	0%	-2%	10µM*	27%	44%	-16%	0%	-13%	7%	u
CCOC(=O)c1sc2ccccc2c1S(=O)(=O)N1CCN(c2cccc(OC)c2)CC1	u	u	u	6.3µM*	10%	7%	-14%	-1%	6%	0%	-29%
Cc1cccc(N2CCN(C(=O)c3ccc4c(c3)c(C)c(C)n4C)CC2)c1C	-4%	0%	28%	-18%	-2%	-14%	x	x	x	x	x
Cc1cccc(N2CCN(S(=O)(=O)c3ccc4c(c3)CCCN4C(=O)C3CCC3)CC2)c1C	-10%	-19%	-5%	16µM*	-1%	3%	-8%	3%	9%	-16%	u
CC(C)(C)c1ccc(OCC(=O)NCC2(N3CCOCC3)CCCCC2)cc1	u	u	i	u	u	u	x	x	x	x	x
COc1ccc(CNC(=O)C2CCCN(c3nnc(C)c4c(C)n(-c5ccc(C)cc5)nc34)C2)cc1 (centres undefined)	-14%	u	-29%	17µM*	-1%	3%	u	u	-4%	u	u
Cc1ccc(Cl)cc1N1CCN(CCCNc2ncnc3onc(-c4ccc(Cl)cc4)c23)CC1	-2%	4%	-3%	14µM*	0%	-2%	-7%	7%	-9%	5%	u
Cc1ccccc1OCCn1c(CCNC(=O)C(C)C)nc2ccccc21	x	x	x	x	x	8%	x	x	x	x	x
CCCOc1ccc(CN2C(=O)C(=O)c3cccc(C)c32)cc1	u	-7%	u	11µM*	67%	u	u	u	-16%	u	u
Clc1ccc(-c2noc3ncnc(NC4CCCCC4)c23)cc1	0%	0%	i	u	-4%	1%	-8%	-1%	-3%	-10%	u
